outcome, z-score and cell count data for 32 compounds are collected here from PubChem BioAssay AID1645838 (ICCB-Longwood Screening Facility, Harvard Medical School, 2021).

Values joined by “and” are separate entries in the source; they are usually repeats but may differ in a detail not shown here. Equal entries are not always repeated. Screen size: about 2,000 compounds; about 100 (5%) were called active. Rule as the data show it: active = z-score above about 2; inactive = the rest. The list comes from a sample in which actives are over-represented; it also holds similar structures and randomly drawn compounds. Some structures have more than one record in an assay (separate samples or runs), and their calls can disagree.

The test is described as follows: modulators of mitochondrial supercomplex assembly, cell-based, luminescence, Hoechst nuclei count (AID 1645838).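 As to all read-outs here: control cybrid cells.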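 As to z-score: higher means more mitochondrial supercomplex formation.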 Conditions: Cells, luminescence/Hoechst cell count ratio, supercomplex reporter; for z-score: stronger effect = higher value; for cell count: measured here: cell number, Hoechst nuclei count.
Setting [1] is: library stock concentration (final well concentration not given) 80 uM.
[2] abbreviates: library stock concentration (final well concentration not given) 400 uM.
Setting [3] is: library stock concentration (final well concentration not given) 2 mM.
Where [4] appears, read: library stock concentration (final well concentration not given) 10 mM.
Setting [5] is: library stock concentration (final well concentration not given) 46 uM.
The mark [6] stands for this setting: library stock concentration (final well concentration not given) 278 uM.
Where [7] appears, read: library stock concentration (final well concentration not given) 1.67 mM.

`CCCCCCCCCCCCCCCC(=O)OC[C@@H](O)COP(=O)([O-])OCC[N+](C)(C)C`: the outcome is “inactive; censored for cell count”.

With `COc1cc2ncnc(Nc3ccc(F)c(Cl)c3)c2cc1OCCCN1CCOCC1`, the z-score reads like this: under setting [1], 0.183 (inactive); under setting [2], 0.0655 (inactive); under setting [3], 0.641 (inactive); under setting [4], 1.23 (inactive). For the same compound, the cell count amounted to 5740 under setting [1], 5370 under setting [2], 5790 under setting [3] and 4940 under setting [4].

As for `COc1cc2c(Oc3ccc4[nH]c(C)cc4c3F)ncnc2cc1OCCCN1CCCC1`, the z-score is, setting by setting: under setting [5], -0.259 (inactive); under setting [6], -0.207 (inactive); under setting [7], -0.199 (inactive); under setting [4], 0.419 (inactive). In addition, the cell count under setting [5] came to 4900, the cell count under setting [6] stood at 4920, the cell count under setting [7] turned out to be 4790 and the cell count under setting [4] was determined as 3820.

In the case of `COc1cc(Nc2c(C#N)cnc3cc(OCCCN4CCN(C)CC4)c(OC)cc23)c(Cl)cc1Cl`, under “library stock 10 mM”, the outcome was “inactive; censored for cell count”. Moreover, the z-score reads like this: under setting [5], -0.0511 (inactive); under setting [6], 0.0803 (inactive); under setting [7], 2.12 (active). In addition, the cell count stood at 5680 under setting [5], 5890 under setting [6] and 3280 under setting [7].

For `CC1CN(Cc2ccccc2)CC1c1nc2c(cnn2C2CCOCC2)c(=O)[nH]1` (configuration not stated), the z-score is -0.245 (inactive) under setting [1], -0.201 (inactive) under setting [2], -0.281 (inactive) under setting [3] and -0.05 (inactive) under setting [4]. The cell count runs as follows: under setting [1], 6480; under setting [2], 6460; under setting [3], 6500; under setting [4], 5630.

For `CCCCCOc1ccccc1C(O)CC#CCCCC(=O)OC` (configuration not stated), the z-score was -0.738 (inactive) and the cell count was determined as 4890.

Regarding `COc1cc(C)c(Sc2cnc(NC(=O)c3ccc(CNC(C)C(C)C)cc3)s2)cc1C(=O)N1CCN(C(C)=O)CC1` (configuration not stated), for the setting “library stock 10 mM”, the outcome was “inactive; censored for cell count”. For the same compound, the z-score was -0.488 (inactive) under setting [1], -0.307 (inactive) under setting [2] and 0.194 (inactive) under setting [3]. The cell count was determined as 4600 under setting [1], 4380 under setting [2] and 4120 under setting [3].

With `CC(CSC(=O)c1ccccc1)C(=O)N1CC(Sc2ccccc2)CC1C(=O)O` (configuration not stated), the z-score by setting is: under setting [1], -0.846 (inactive); under setting [2], -0.854 (inactive); under setting [3], -0.642 (inactive); under setting [4], -0.914 (inactive). Also, the cell count is, setting by setting: under setting [1], 6770; under setting [2], 5990; under setting [3], 6700; under setting [4], 6110.

`CCCCC[C@H](O)/C=C/[C@@H]1[C@@H](C/C=C\CCCC(=O)N(CC)CC)[C@@H](O)C[C@H]1O`: the z-score is -1.04 (inactive) and the cell count is 5830.

As for `NC(=O)c1noc(C(CCCC2CCCCC2)CC(=O)NO)n1` (configuration not stated), the z-score under setting [5] was -0.365 (inactive), the z-score under setting [6] is -0.421 (inactive), the z-score under setting [7] is -0.0342 (inactive) and the z-score under setting [4] is 2.42 (active). The cell count was determined as 6320 under setting [5], 6380 under setting [6], 5390 under setting [7] and 2560 under setting [4].

Regarding `C=C1C(=O)O[C@H](CCCCCCCC)[C@H]1C(=O)O`, the z-score was -0.4 (inactive) and the cell count is 5960.

As for `CCCCC/C=C\CCCCCCCCCCCCC(=O)O`, the z-score was -0.87 (inactive) and the cell count worked out at 5480.

For `COc1ccc(CCCOC(Cn2ccnc2)c2ccc(OC)cc2)cc1` (configuration not stated), the z-score was 0.304 (inactive) and the cell count stood at 4930.

`CN(C)CCCCCCOc1ccc(-n2ccnc2)cc1`: the z-score was 2.07 (active) and 0.161 (inactive); the cell count is 4900 and 5850.

For `NC(=O)C(c1ccccc1)(c1ccc(F)cc1)c1ccc(F)cc1`, the z-score by setting is: under setting [5], -0.117 (inactive); under setting [6], 0.34 (inactive); under setting [7], -0.0437 (inactive); under setting [4], 0.799 (inactive). Further, the cell count reads like this: under setting [5], 6820; under setting [6], 6540; under setting [7], 6770; under setting [4], 6720.

On to `O=C1C(Nc2ccccc2)=CC(=O)c2ncccc21`, for which the z-score was 0.666 (inactive) and the cell count turned out to be 3000.

With `O=C(NNS(=O)(=O)c1ccccc1C(F)(F)F)c1cc2cc(Cl)ccc2o1`, the z-score is -0.12 (inactive) under setting [5], -0.121 (inactive) under setting [6], -0.307 (inactive) under setting [7] and -0.0108 (inactive) under setting [4]. Besides, the cell count amounted to 7080 under setting [5], 6790 under setting [6], 7310 under setting [7] and 6850 under setting [4].

Turning to `CC=C(C)C(=O)OC1C(C)=C[C@]23C(=O)C(C=C(CO)C(O)[C@]12O)C1C(CC3C)C1(C)C` (some centres not stated), the z-score under setting [5] is 1.37 (inactive), the z-score under setting [6] was 1.94 (inactive), the z-score under setting [7] was 1.83 (inactive) and the z-score under setting [4] was 1.83 (inactive). For the same compound, the cell count is, setting by setting: under setting [5], 6280; under setting [6], 6170; under setting [7], 6240; under setting [4], 5670.

In the case of `CCCCCCCCCCCCCCCC(=O)NC[C@@H](C)O`, the z-score was -0.297 (inactive) and the cell count turned out to be 5690.

For the compound `CCCCC/C=C\C=C1\C(=O)CC[C@@H]1C/C=C\CCCC(=O)O`, the z-score is -0.163 (inactive) and the cell count was found to be 5580.

Turning to `COc1ccc(C(=O)O)cc1`, the z-score was -0.451 (inactive) under setting [1], -0.128 (inactive) under setting [2], -0.287 (inactive) under setting [3] and -0.368 (inactive) under setting [4]. Moreover, the cell count under setting [1] worked out at 6090, the cell count under setting [2] is 5780, the cell count under setting [3] was 5670 and the cell count under setting [4] stood at 5840.

Turning to `COc1ccc(C(=O)CC2(O)C(=O)Nc3c(Cl)ccc(Cl)c32)cc1` (configuration not stated), where the note is “library stock 10 mM”, the outcome is “inactive; censored for cell count”. Moreover, the z-score was -0.53 (inactive) under setting [5], 0.329 (inactive) under setting [6] and 3.41 (active) under setting [7]. Further, the cell count worked out at 7260 under setting [5], 5870 under setting [6] and 2920 under setting [7].

For the compound `COc1ccc(C(=O)C(=O)c2ccc(OC)cc2)cc1`, the z-score is, setting by setting: under setting [1], -0.606 (inactive); under setting [2], -0.661 (inactive); under setting [3], -0.561 (inactive); under setting [4], -0.758 (inactive). Moreover, the cell count was determined as 5520 under setting [1], 5760 under setting [2], 5480 under setting [3] and 5880 under setting [4].

Consider `CCCCCCCCCCCCC(O)C(=O)O` (configuration not stated), for which the z-score was -0.554 (inactive) and the cell count turned out to be 5820.

For `CCCCC[C@@H](O)/C=C/[C@@H]1[C@@H](C/C=C\CCCC(=O)O)[C@@H](O)C[C@H]1O`, the z-score is -0.443 (inactive) and the cell count is 5100.

Turning to `CCCCC[C@H](O)CC[C@H]1[C@H](O)CC(=O)[C@@H]1CCCCCCC(=O)O`, the z-score was 0.391 (inactive) and the cell count came to 5410.

As to `CCCCC[C@H](O)/C=C/[C@H]1C(=O)C=C[C@@H]1C/C=C\CCCC(=O)O`, the z-score is -0.0566 (inactive) and the cell count was determined as 4900.

Regarding `NCCCCN(Cc1nc2ccccc2[nH]1)C1CCCc2cccnc21` (configuration not stated), the z-score under setting [1] was -0.0283 (inactive), the z-score under setting [2] was 0.157 (inactive), the z-score under setting [3] was 0.36 (inactive) and the z-score under setting [4] was 2.01 (active). Moreover, the cell count under setting [1] turned out to be 5890, the cell count under setting [2] amounted to 5860, the cell count under setting [3] stood at 5630 and the cell count under setting [4] turned out to be 3290.

As for `CCCCC[C@@](C)(O)/C=C/[C@@H]1[C@@H](C/C=C\CCCC(=O)OC)[C@@H](O)C[C@H]1O`, the z-score was -0.104 (inactive) and the cell count is 5030.

With `CCCCC[C@H](O)/C=C/[C@@H]1c2cc(CCCCC(=O)O)n(-c3ccccc3)c2C[C@H]1O`, the z-score is -1.31 (inactive) and the cell count turned out to be 6120.

As to `COc1cc2nccc(Oc3ccc(NC(=O)Nc4cc(C)on4)c(Cl)c3)c2cc1OC`, for the setting “library stock 10 mM”, the outcome is “inactive; censored for cell count”. Besides, the z-score was -0.536 (inactive) and -0.288 (inactive) under setting [1]; -0.724 (inactive) and -0.129 (inactive) under setting [2]; -1.01 (inactive) and -0.967 (inactive) under setting [3]; 5.93 (active) under setting [4]. The cell count under setting [1] was 4520 and 5260; the cell count under setting [2] was 4890 and 4760; the cell count under setting [3] was 4710 and 4870; the cell count under setting [4] is 1710.

Turning to `COc1cc(OC)c(NC(=O)Nc2cc(C)on2)cc1Cl`, the z-score reads like this: under setting [1], -0.669 (inactive); under setting [2], -0.368 (inactive); under setting [3], -0.584 (inactive); under setting [4], -0.574 (inactive). Also, the cell count runs as follows: under setting [1], 6520; under setting [2], 5740; under setting [3], 6660; under setting [4], 5990.
